In PubChem BioAssay one finds inhibition and activation (reported as inhibition) data, which are given here for 34 molecules.

As a reminder, the inhibition is the drop in the measured response relative to a control, in per cent.

Unmarked numbers belong to inactive results. The list shows a part of the results. Active and inactive are the calls of the source.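 The calls were made as follows, unless noted: active = inhibition above a limit from the primary screen, the mean over all compounds plus 3 SD (cut at about 19% in these data); inactive = the rest.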

Test [1] has as its system Fam108b (Abhd17b) serine hydrolase [Mus musculus]. The experiment in a line: inhibition of Fam108b (Abhd17b) hydrolase – biochemical, fluorescence polarization, triplicate, counter-screen for RBBP9 inhibitor project, confirmation (AID 1978).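 Also: 0% = median of active Fam108b wells and 100% = catalytically dead S170A mutant; inhibitors free the probe so polarization falls as inhibition rises.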 The note with it: recombinant Fam108b, FP-Rh probe fluorescence polarization; at 9.51 µM; hits give high values.
Test [2] concerns the target Protein phosphatase methylesterase 1 (Homo sapiens) (UniProt Q9Y570). The experiment in a line: human PME-1 methylesterase inhibition confirmation – biochemical, fluorescence polarization, FP-Rh probe, triplicate (AID 2171;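 active = inhibition above the hit cutoff set in the earlier primary screen, cut at about 27% in these data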;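 also: 0% = enzyme with DMSO and 100% = wells lacking PME-1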). The note with it: recombinant PME-1, FP-Rh probe fluorescence polarization; at 5.9 µM; hits give high values.
Test [3] has as its target (Lyso)-N-acylphosphatidylethanolamine lipase (Mus musculus) (UniProt Q8VD66). The experiment in a line: mouse ABHD4 hydrolase blockers, triplicate – biochemical, fluorescence polarization, confirmation (AID 720658;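 active = mean inhibition across replicates above the hit cutoff set in the primary screen, cut at about 30% in these data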;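 also: 0% = wild-type ABHD4 with DMSO and 100% = catalytically dead S159A mutant with DMSO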). The note with it: purified mABHD4, FP-Rh probe fluorescence polarization; at 8.92 µM; hits give high values. (In general: In fluorescence polarisation assays a small probe gives low polarisation when free and higher when bound to something large.)

A short description of test [4]: suppression of KLF5 promoter-driven luciferase – DLD-1 cells, luminescence, confirmation (AID 1834;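 active = inhibition above a set limit taken from the earlier primary screen, cut at about 63% in these data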;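 also: 0% = DMSO wells and 100% = LY294002 at 200 µM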). The note with it: DLD-1 KLF5 promoter firefly luciferase reporter, at 4 µM, hits give high values. On the technique in general: In a reporter assay the amount or activity of a reporter protein is the signal.
Test [5] is described as follows: IEC-6 intestinal cell killing – luminescence, triplicate, cytotoxicity control for KLF5 inhibitor project (AID 1905; in the data active = inhibition above about 23%;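 also: cells exposed to compounds for 48 hours before viability read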). The note with it: IEC-6 rat intestinal cells, viability luminescence; at 4 µM; hits give high values.
Test [6] relates to transactivating tegument protein VP16 (Human herpesvirus 1). The experiment in a line: compounds suppressing VP16-driven luciferase signal – cell-based, luminescence, single concentration, counter-screen for SRC2 inhibitor project (AID 652007; in the data active = inhibition above about 36%). The note with it: cell-based VP16 transactivation luciferase reporter, at 8.9 µM, hits give high values. (The purpose of a counterscreen is to sort out artefacts and off-target activity.)

Test [7] has as its target Nuclear receptor coactivator 2 (Homo sapiens) (UniProt Q15596). Nature of the test: inhibition of GAL4-SRC2 driven luciferase expression – cell-based, luminescence, HEK293, triplicate, confirmation (AID 652008;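 active = mean inhibition above 46.5%, the solvent-only control mean plus 3 SD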;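 also: 0% = DMSO-treated cells and 100% = Gossypol at 36 µM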). The note with it: HEK293 GAL4-SRC2 luciferase reporter, at 8.9 µM, hits give high values.
Test [8] can be described thus: VP16-driven transactivation reporter suppression – cell-based, luminescence, HEK293, counter-screen for COUP-TFII antagonist project (AID 687007; in the data active = inhibition above about 13%). The note with it: HEK293 Gal4-VP16 luciferase reporter, at 8.5 µM, hits give high values.
Test [9] addresses COUP transcription factor 2 (Homo sapiens) (UniProt P24468). The experiment in a line: retest of COUP-TFII reporter suppressors – cell-based, luciferase reporter, HEK293, triplicate, confirmation (AID 687008;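 active = mean inhibition over three repeats above a set limit taken from the earlier primary screen, cut at about 38% in these data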;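 also: 100% = cells given the luciferase reporter alone without the COUP-TF2 vector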). The note with it: HEK293 NGFI-A luciferase reporter, luminescence; at 8.5 µM; hits give high values.
In test [10] the target is Platelet-activating factor acetylhydrolase IB subunit alpha1 (Homo sapiens) (UniProt Q15102). Nature of the test: inhibition of PAF acetylhydrolase 1B subunit 3 – biochemical, fluorescence polarization, human, confirmation (AID 493032;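 active = average inhibition over triplicate runs above the hit cutoff set in the earlier primary screen, cut at about 25% in these data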;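 also: 0% = enzyme with DMSO and 100% = wells lacking PAFAH1B3 protein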). The note with it: recombinant PAFAH1B3, FP-Rh activity-based probe, at 3.39 µM, hits give high values.
The target in test [11] is Serine protease HTRA1 (Homo sapiens) (UniProt Q92743). The experiment in a line: confirming inhibition of human HTRA1 – biochemical, fluorescence polarization, confirmation (AID 540248;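 active = mean inhibition over three repeats above a set limit taken from the earlier primary screen, cut at about 37% in these data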;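 also: 0% = HTRA1 with DMSO and 100% = wells lacking HTRA1; inhibitors block probe binding so polarization drops and inhibition rises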). The note with it: recombinant HTRA1, FP-rhodamine activity-based probe, at 5.96 µM, hits give high values.
The target of test [12] is Bcl-2-like protein 1 (Homo sapiens) (UniProt Q07817). Nature of the test: Bcl-xL BH3-peptide displacement, hit confirmation – biochemical, fluorescence polarization, counter-screen for MCL1 inhibitor project (AID 2166;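 active = inhibition above a cutoff equal to the mean inhibition of all tested compounds plus 3 SD, cut at about 30% in these data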). The note with it: GST-Bcl-xL / FITC-Bim BH3 peptide FP binding; at 10.9 µM; hits give high values.
Test [13] deals with Induced myeloid leukemia cell differentiation protein Mcl-1 (Homo sapiens) (UniProt Q07820). Nature of the test: MCL1-BIM peptide interaction disruptors – biochemical, fluorescence polarization, triplicate, confirmation (AID 2168;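 active = inhibition above the average of all tested compounds plus 3 SD, cut at about 40% in these data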;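 also: 0% = DMSO wells and 100% = unlabeled Bim-BH3 control peptide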). The note with it: GST-MCL1 / FITC-Bim-BH3 fluorescence polarization; at 10.9 µM; hits give high values.
In test [14] the target is Glutathione S-transferase omega-1 (Homo sapiens) (UniProt P78417). Nature of the test: recombinant GSTO1 blockers, retest – biochemical, fluorescence polarization, triplicate, counter-screen for RBBP9 inhibitor project, confirmation (AID 2176;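 active = inhibition above the primary screen's cutoff, its mean inhibition plus 3 SD, cut at about 35% in these data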;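 also: loss of polarization as inhibitors block binding of rhodamine sulfonate ester activity probe; 0% = GSTO1 with DMSO and 100% = wells lacking GSTO1 enzyme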). The note with it: recombinant GSTO1, probe fluorescence polarization; at 5.96 µM; hits give high values.
Test [15] deals with Photoreceptor-specific nuclear receptor (Homo sapiens) (UniProt Q9Y5X4). Nature of the test: corepressor-releasing ligands of human NR2E3 – biochemical, TR-FRET, confirmation (AID 2379; in the data active = activation above about 20%). The note with it: cell-free NR2E3 corepressor release, 5 h, at 3.98 µM, hits give high values.
In test [16] the target is Platelet-activating factor acetylhydrolase (Homo sapiens) (UniProt Q13093). The experiment in a line: inhibition of plasma PAF acetylhydrolase – biochemical, fluorescence polarization, human, confirmation (AID 463230;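 active = mean inhibition of the triplicate above the hit cutoff set for the earlier primary screen, cut at about 25% in these data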;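 also: 0% = enzyme with DMSO and 100% = wells lacking pPAFAH enzyme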). The note with it: recombinant pPAFAH, FP-Rh probe fluorescence polarization; at 3.39 µM; hits give high values.
In test [17] the target is Protein-arginine deiminase type-4 (Homo sapiens) (UniProt Q9UM07). Nature of the test: protein arginine deiminase 4 blockade, retest – biochemical, fluorescence polarization, confirmation (AID 488796;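 active = mean inhibition across replicates above the hit cutoff set by the earlier primary screen, cut at about 15% in these data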;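 also: inhibitors block active-site labeling by the probe so polarization falls; 0% = PAD4 with probe and DMSO and 100% = probe without PAD4 enzyme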). The note with it: recombinant PAD4, RCA probe fluorescence polarization; at 6.36 µM; hits give high values.
Test [18] concerns the target Peroxisome proliferator-activated receptor gamma (Homo sapiens) + Nuclear receptor corepressor 2 (Homo sapiens) (UniProt P37231+Q9Y618). Nature of the test: agonists of PPARg-NCOR2 corepressor interaction, counter-screen for NR2E3 agonist project, biochemical, TR-FRET (AID 504787; in the data active = inhibition above about 20%;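 also: 0% = DMSO vehicle and 100% = wells without protein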). The note with it: TR-FRET PPARg-NCOR2 coregulator interaction, at 3.98 µM, hits give high values.

Test [19] is described as follows: BSA probe fluorescence interference – biochemical, TAMRA-labeled BSA, counter-screen for TCR-CD3 interaction inhibitor project (AID 652035; in the data active = inhibition above about 23%;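 also: 0% = buffer low control and 100% = reference high control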). The note with it: TAMRA-labeled BSA probe fluorescence counterscreen; at 9.4 µM; hits give high values.
The subject of test [20] is T-cell receptor (TCR)-CD3 interaction, human. Nature of the test: blockers of TCR binding to CD3 – biochemical, fluorescence, TAMRA-labeled TCR probe, confirmation (AID 652036; in the data active = inhibition above about 19%). The note with it: TAMRA-labeled TCR probe fluorescence binding assay; at 9.4 µM; hits give high values.
Test [21] has as its target Toll-like receptor 9 (Homo sapiens) (UniProt Q9NR96). The experiment in a line: disruptors of TLR9 binding to MyD88 – cell-based, CHO, BLA complementation, fluorescence, triplicate, confirmation (AID 540250;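 active = mean inhibition across three repeats above about 21% taken from the earlier screen, limit read from the data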;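 also: blue over green emission ratio reports constitutive TLR9 MyD88 association via BLA complementation; 0% = DMSO vehicle wells and 100% = clavulanate BLA inhibitor wells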). The note with it: CCF4 FRET ratio, at 4.98 µM, hits give high values.
The nature of test [22]: BLA reporter readout interference – cell-based, fluorescence, artefact control for TLR9-MyD88 binding inhibitor project (AID 540251;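 active = mean inhibition above a 50% cutoff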;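 also: counterscreen of TLR9-MyD88 hits on CMV-driven BLA in CHO-K1 cells; 0% = DMSO alone and 100% = clavulanate blocking BLA; higher means less blue over green ratio so more BLA blockade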). The note with it: CHO-BLA cells, CCF4 FRET ratio, at 4.98 µM, hits give high values.
Test [23] can be described thus: CHO cell viability loss – luminescence, single concentration, cytotoxicity control for TLR9-MyD88 binding inhibitor project (AID 588336; in the data active = inhibition above about 11%). The note with it: TLR9-MyD88 CHO cells cytotoxicity, at 4.98 µM, hits give high values.

Protein phosphatase methylesterase 1 (Homo sapiens), sequence (Q9Y570 whole entry, looked up): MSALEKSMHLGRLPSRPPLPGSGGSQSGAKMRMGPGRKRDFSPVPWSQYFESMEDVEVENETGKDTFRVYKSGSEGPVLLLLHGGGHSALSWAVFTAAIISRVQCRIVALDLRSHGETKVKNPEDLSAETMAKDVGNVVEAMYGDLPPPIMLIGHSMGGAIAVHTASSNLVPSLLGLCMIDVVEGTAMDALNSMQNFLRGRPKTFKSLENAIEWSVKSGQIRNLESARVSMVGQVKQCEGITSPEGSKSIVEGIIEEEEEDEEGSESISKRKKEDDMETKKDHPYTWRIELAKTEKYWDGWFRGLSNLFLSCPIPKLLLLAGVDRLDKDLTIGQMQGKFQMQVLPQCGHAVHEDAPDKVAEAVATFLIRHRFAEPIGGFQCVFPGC
Induced myeloid leukemia cell differentiation protein Mcl-1 (Homo sapiens), sequence (Q07820 whole entry, looked up): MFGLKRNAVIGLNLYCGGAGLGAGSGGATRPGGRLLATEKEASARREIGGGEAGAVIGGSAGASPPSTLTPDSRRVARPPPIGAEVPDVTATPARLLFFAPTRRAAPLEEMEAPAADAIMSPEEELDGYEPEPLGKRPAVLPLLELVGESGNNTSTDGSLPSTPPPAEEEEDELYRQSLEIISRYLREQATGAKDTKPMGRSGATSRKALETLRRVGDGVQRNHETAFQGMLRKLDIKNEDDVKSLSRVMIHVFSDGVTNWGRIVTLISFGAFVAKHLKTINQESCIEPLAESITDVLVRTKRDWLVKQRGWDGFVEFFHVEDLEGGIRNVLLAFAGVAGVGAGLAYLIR
Platelet-activating factor acetylhydrolase (Homo sapiens), sequence (Q13093 whole entry, looked up): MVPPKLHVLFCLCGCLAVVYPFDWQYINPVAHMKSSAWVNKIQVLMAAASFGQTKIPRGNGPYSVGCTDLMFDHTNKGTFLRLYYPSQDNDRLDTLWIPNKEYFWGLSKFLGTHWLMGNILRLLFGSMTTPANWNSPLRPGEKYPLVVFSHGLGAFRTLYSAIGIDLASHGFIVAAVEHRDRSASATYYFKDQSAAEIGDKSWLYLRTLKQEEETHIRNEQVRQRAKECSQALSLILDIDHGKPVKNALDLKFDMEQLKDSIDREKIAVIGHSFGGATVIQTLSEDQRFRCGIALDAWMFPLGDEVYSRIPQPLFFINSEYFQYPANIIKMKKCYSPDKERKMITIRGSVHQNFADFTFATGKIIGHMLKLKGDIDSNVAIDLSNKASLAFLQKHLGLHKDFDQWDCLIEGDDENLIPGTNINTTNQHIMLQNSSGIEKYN
Bcl-2-like protein 1 (Homo sapiens), sequence (Q07817 whole entry, looked up): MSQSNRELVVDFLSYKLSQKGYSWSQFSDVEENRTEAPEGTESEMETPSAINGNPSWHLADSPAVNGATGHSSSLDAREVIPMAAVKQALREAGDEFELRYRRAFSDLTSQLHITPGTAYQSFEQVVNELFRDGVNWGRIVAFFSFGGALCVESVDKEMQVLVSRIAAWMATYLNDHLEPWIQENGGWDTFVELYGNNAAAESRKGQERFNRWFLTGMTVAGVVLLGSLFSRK
Glutathione S-transferase omega-1 (Homo sapiens), sequence (P78417 whole entry, looked up): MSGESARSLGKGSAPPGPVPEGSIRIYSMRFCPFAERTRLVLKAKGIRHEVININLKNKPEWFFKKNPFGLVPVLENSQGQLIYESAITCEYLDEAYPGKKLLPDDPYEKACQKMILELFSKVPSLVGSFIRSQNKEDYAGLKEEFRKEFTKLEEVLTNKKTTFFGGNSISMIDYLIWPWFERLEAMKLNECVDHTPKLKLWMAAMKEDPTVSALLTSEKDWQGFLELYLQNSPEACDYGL
(Lyso)-N-acylphosphatidylethanolamine lipase (Mus musculus), sequence (Q8VD66 whole entry, looked up): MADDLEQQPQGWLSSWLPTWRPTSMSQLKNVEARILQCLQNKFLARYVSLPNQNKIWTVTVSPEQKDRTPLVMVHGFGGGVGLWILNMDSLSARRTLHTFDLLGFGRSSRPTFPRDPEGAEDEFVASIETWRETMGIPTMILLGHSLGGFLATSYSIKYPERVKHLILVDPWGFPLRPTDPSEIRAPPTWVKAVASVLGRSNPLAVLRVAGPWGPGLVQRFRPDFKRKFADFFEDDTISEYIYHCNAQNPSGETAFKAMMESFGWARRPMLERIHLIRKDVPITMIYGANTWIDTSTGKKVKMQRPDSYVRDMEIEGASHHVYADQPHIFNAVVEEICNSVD
Protein-arginine deiminase type-4 (Homo sapiens), sequence (Q9UM07 whole entry, looked up): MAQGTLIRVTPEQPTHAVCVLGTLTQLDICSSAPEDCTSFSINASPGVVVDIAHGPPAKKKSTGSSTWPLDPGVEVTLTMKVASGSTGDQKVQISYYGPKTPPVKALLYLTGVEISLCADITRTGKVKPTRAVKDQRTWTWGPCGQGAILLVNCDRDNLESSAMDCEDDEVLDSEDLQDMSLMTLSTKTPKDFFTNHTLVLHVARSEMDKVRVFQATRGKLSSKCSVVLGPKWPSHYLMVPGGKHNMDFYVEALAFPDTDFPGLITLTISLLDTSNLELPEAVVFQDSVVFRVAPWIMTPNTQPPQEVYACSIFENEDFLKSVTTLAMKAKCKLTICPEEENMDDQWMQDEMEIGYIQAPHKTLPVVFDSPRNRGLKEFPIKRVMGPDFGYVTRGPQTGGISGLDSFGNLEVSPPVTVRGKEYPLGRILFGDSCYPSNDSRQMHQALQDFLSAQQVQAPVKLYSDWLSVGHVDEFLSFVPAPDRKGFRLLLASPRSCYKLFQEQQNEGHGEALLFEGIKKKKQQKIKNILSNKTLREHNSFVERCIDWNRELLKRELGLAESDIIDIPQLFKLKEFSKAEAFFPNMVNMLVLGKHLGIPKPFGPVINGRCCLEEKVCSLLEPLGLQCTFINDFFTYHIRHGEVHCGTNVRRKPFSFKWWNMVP
Platelet-activating factor acetylhydrolase IB subunit alpha1 (Homo sapiens), sequence (Q15102 whole entry, looked up): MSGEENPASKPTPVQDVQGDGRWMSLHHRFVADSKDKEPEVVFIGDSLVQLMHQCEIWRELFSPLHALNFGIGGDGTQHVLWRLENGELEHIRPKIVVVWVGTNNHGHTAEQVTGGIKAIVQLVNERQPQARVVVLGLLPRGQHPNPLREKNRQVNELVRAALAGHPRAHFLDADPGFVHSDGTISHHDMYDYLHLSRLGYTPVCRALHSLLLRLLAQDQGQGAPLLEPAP
Nuclear receptor coactivator 2 (Homo sapiens), sequence (Q15596 whole entry, looked up, the tested form may be a part): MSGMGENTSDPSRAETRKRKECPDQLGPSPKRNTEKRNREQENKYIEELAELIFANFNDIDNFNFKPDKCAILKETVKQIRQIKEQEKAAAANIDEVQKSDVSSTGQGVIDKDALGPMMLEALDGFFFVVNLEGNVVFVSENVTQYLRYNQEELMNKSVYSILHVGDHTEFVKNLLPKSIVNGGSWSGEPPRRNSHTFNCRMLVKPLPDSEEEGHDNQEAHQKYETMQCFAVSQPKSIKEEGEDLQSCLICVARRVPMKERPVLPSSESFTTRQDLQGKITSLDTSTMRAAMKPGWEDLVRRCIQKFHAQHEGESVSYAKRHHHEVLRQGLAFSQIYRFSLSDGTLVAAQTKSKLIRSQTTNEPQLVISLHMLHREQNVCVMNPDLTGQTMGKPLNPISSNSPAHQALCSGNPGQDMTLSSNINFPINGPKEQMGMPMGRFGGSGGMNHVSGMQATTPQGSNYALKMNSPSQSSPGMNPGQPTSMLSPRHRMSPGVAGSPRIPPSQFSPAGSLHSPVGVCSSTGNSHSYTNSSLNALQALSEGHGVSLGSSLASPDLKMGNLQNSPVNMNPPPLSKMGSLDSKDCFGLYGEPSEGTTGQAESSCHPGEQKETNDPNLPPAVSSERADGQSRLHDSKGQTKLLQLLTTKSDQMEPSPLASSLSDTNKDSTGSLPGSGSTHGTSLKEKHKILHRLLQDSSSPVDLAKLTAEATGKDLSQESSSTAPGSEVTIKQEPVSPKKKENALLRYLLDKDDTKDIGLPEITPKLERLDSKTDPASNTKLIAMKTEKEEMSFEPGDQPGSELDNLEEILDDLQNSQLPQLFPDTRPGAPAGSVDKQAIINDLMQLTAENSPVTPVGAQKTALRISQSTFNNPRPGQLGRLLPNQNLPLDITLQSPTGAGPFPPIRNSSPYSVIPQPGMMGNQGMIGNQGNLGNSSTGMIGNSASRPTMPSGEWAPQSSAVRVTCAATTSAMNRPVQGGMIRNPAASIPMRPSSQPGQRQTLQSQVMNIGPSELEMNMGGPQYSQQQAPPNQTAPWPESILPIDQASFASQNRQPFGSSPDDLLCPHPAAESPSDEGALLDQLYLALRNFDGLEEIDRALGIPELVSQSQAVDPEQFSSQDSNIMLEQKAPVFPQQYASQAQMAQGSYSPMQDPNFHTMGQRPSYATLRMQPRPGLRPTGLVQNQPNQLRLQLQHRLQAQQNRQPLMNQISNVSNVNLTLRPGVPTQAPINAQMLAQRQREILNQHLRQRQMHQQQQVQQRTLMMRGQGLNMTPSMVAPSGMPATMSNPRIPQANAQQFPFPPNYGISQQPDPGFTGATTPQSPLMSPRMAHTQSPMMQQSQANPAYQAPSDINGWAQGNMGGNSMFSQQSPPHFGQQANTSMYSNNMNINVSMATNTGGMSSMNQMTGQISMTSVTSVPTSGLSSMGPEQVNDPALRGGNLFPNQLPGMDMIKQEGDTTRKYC
COUP transcription factor 2 (Homo sapiens), sequence (P24468 whole entry, looked up): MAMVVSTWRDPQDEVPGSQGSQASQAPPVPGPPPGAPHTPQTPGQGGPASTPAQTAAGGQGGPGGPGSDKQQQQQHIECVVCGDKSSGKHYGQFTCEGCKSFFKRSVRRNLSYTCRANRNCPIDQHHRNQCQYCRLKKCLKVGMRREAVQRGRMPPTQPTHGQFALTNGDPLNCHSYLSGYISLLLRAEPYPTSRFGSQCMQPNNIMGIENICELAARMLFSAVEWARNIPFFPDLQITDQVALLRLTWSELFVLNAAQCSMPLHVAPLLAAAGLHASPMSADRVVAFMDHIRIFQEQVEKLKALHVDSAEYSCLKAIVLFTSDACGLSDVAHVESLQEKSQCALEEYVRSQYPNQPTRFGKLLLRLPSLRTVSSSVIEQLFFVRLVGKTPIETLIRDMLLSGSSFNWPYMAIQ

Take `COc1ccc(-c2csc(NC(=O)COC(=O)Cc3ccc(Cl)cc3Cl)n2)cc1`: in [1], the inhibition was 3.19%.

As to `CCCCC(=O)Nc1nc(C)c(-c2csc(Nc3ccc(Cl)cc3)n2)s1`, the inhibition in test [1] is 8.42%.

In the case of `Cc1nc(NC(=O)c2cccc(Cl)c2)sc1-c1csc(Nc2cccc(Cl)c2)n1`, the inhibition in [1] was 9.74%.

Regarding `Oc1ccc(C2Nc3cccc4cccc(c34)N2)cc1`, the results for the inhibition in [1] and in test [2] were 14.4% and 12.9%, respectively.

Consider `Cc1[nH]n(C(N)=S)c(=O)c1N=Nc1ccc(Cl)cc1Cl`, for which the inhibition in test [1] is 22.4% (active).

In the case of `O=C(NNc1c2ccccc2nc2ccccc12)c1cc2ccccc2cc1O`, the figures for the inhibition in [1], in test [2] and in [3] were 51.3% (active), -6.46% and 41% (active), respectively.

As for `Cc1ccc(-c2cn3cc(C)ccc3n2)cc1`, the inhibition in test [4] was 85% (active); in test [5] it was 8.78%; in test [6], 45.9% (active); in test [7], 69.2% (active); in test [8], 20.1% (active); in test [9], 43.9% (active).

As for `O=C(N/N=C/c1sc(N2CCCCC2)nc1-c1cccs1)c1cccnc1`, the inhibition in test [1] is 9.2%; in [10], 12.7%; in test [11], 58.4% (active).

As for `COCCNC(=O)Nc1ccc2nc(-c3ccco3)c(-c3ccco3)nc2c1`, the inhibition in test [1] is 17.4%; in test [12], 104% (active); in [13] it was 136% (active); in test [14] it was 64.7% (active); in test [16], 33.1% (active); in test [17], 1.02%. Also, the inhibition was -6.1% in test [18], -14.8% in test [19] and 41.6% (active) in test [20]. Besides, the activation (reported as inhibition) in test [15] is -0.99%.

Take `CN(NC(=O)c1ccccc1F)c1nc(C(F)(F)F)nc2ccccc12`: the inhibition is 77% (active) in test [4], 59.6% (active) in test [5], 4.94% in test [19] and 2.71% in test [20].

On to `Cc1ccc(-c2nc3c(cnn3-c3ccccc3)c(=O)o2)cc1`, for which, in [1], the inhibition was 16.2%.

For the molecule `COc1ccc(-c2nc(CS(=O)CC(=O)NCc3ccccn3)c(C)o2)cc1` (stereo unspecified), the inhibition was 23.4% (active) in test [1], 96.8% (active) in [12] and 125% (active) in test [13].

On to `O=C(NC1CC1)c1ccc(-c2ccccc2)cc1`, for which the inhibition in test [1] was -4.72%.

On to `C/C(=C\c1ccco1)C1Nc2cccc3cccc(c23)N1`, for which the inhibition in test [1] was 26.3% (active).

On to `O=C(Nc1ccc(-c2csc(Nc3cccc(C(F)(F)F)c3)n2)cc1)c1cccc(C(F)(F)F)c1`, for which the inhibition in test [1] was 33.6% (active).

Regarding `COc1ccc(OC)c(Nc2nc(-c3ccc(O)c(O)c3)cs2)c1`, the inhibition in [1] is -20.9%; in [14], 2.96%; in test [16], 50.8% (active).

With `COCCOC(=O)c1sc(=S)n(CCOC)c1N`, the inhibition in test [1] was 19.6% (active); in [12], 85.4% (active); in test [13], 131% (active); in test [2] it was 21.3%; in [19] it was 42.3% (active); in test [20], 33.1% (active). Besides, the inhibition in [3] is 47.4% (active).

Consider `COc1ccc(/C=C/C(=O)OCC(=O)Nc2cccc(Oc3ccccc3)c2)c(OC)c1`, for which the inhibition in [1] was 47.3% (active).

Take `c1ccc(CSc2nnc(-c3ccco3)c(-c3ccco3)n2)cc1`: the inhibition was 1.53% in [1]; 13.9% in test [12]; 59.9% (active) in [13]; 33.6% in test [14]; 33.6% (active) in [16].

Take `Cc1ccc(C2C3=C(Nc4[nH]n(-c5ccccc5)c(=O)c42)c2ccccc2C3=O)cc1` (stereo unspecified): the inhibition in test [1] was 56.8% (active).

Turning to `CC[N+](C)(CC)CCC[n+]1c(-c2ccccc2)c2cc(N)ccc2c2ccc(N)cc21`, the inhibition in test [1] is 61.8% (active); in test [14], 85.8% (active).

Consider `Cc1nnc(NC(=O)/C=C/c2ccco2)s1`, for which the values for the inhibition in test [12] and in [13] were 11.6% and 16.8%, respectively.

Regarding `COC(=O)C[n+]1cccc2ccccc21`, the inhibition is 142% (active) in [12] and 173% (active) in test [13].

As to `COc1ccc2nc(Nc3nc4cc5c(cc4s3)OCCO5)sc2c1`, in test [1], the inhibition was -9.21%.

Regarding `COc1ccc(NS(=O)(=O)c2cc(NC(=O)CC(=O)c3ccc([N+](=O)[O-])cc3)ccc2C)cc1`, the figures for the inhibition in test [1], in test [2] and in [11] were 44.3% (active), -1.55% and 28.7%, respectively.

Regarding `Cc1cccc2cc3c(N)c(C(=O)N4CCCc5ccccc54)sc3nc12`, the inhibition in test [1] is 4.65%; in test [21], 15.4%; in [22] it was 12.7%; in test [23], 33.7% (active).

Turning to `C/C(=N\Nc1cccc(C(=O)O)c1)c1ccc2c(c1)Nc1ccccc1S2`, the inhibition in [1] is 26.1% (active).

Turning to `COC(=O)CSc1nccc(-c2cccs2)n1`, in [1], the inhibition was -1%.

Consider `Cc1ccc(NS(=O)(=O)c2ccc(N/N=C/c3ccccc3OCC(=O)O)c([N+](=O)[O-])c2)c(C)c1`, for which the inhibition is 17.7% in test [1], 74.8% (active) in test [2], 84.3% (active) in [16] and 50.2% (active) in test [11].

Regarding `COc1ccc(Cl)cc1NC(=O)CCS(=O)(=O)c1ccc(Br)cc1`, the inhibition in [12] was 6.91%; in test [13], 46.5% (active).

As to `COc1cc([C@H](Cc2ccccc2)NC(C)=O)oc(=O)c1`, the inhibition in test [12] is 37.8% (active); in [13], 40.9% (active).

Take `COC(=O)c1sc(NC(=S)NC(=O)c2ccc(C)cc2)nc1C`: the inhibition in [12] is 12.1%; in test [13], 19.3%.

Consider `CCCN1CC=C2C(C#N)=C(N)C(C#N)(C#N)C(c3cc(OC)ccc3OC)C2C1` (stereo unspecified), for which the inhibition in test [12] is 35.6% (active); in test [13], 35.4%.

`O=S(=O)([N-]c1nc2ccccc2nc1-[n+]1ccc(Cc2ccccc2)cc1)c1ccc(Br)s1`: the inhibition in test [12] is 33.4% (active); in test [13], 33.7%.
